Pf gametocyte = late stage P. falciparum gametocyte viability inhibitors, primary screen, ATP luminescence, HTS | P. falciparum stage V gametocytes, 24 h | inhibition, % at 10.9 µM | 0.065% of 150,000 active | AID 743093, 2013;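 active means inhibition above the mean plus 3 SD of compounds within the control limits, set per campaign, cut at about 38% in these data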
MEKK2mut PB1 HTS = MEK5 binding signal on mutant MEKK2 PB1, primary screen, biochemical, multiplex bead flow cytometry, Alexa488-MEK5 | AID 1530, 2009 | Alexa488-MEK5 binding to MEKK2 mutant | percent response, % at 10 µM | 0.35% of 290,000 active; in the data active means percent response above about 24%, passing the limit was not always enough
Arbovirus inh = antivirals against arbovirus infection, primary screen, cell-based, full library, 10K replicate subset; inhibition, % at 10 µM; arbovirus infection cell-based antiviral screen; 0.37% of 200,000 active; in the data active means inhibition above about 30%
MEKK2wt PB1 HTS = modulators of MEK5 binding to wildtype MEKK2, primary screen, biochemical, multiplex bead flow cytometry, Alexa488-MEK5; Mitogen-activated protein kinase kinase kinase 2 (Homo sapiens), Q9Y2U5; Alexa488-MEK5 binding to MEKK2 WT; actives lie on both sides; binding response (% of control), % at 10 µM; 1.1% of 290,000 active; AID 1531, 2009; in the data active means binding response below about 67% or above about 130%
MEKK3 PB1 HTS = modulators of MEKK3-MEK5 PB1 binding, primary screen, biochemical, wildtype MEKK3, multiplex bead flow cytometry, Alexa488-MEK5 | AID 1529, 2009 | 1.4% of 290,000 active | Mitogen-activated protein kinase kinase kinase 3 (Homo sapiens), Q99759 | binding response (% of control), % at 10 µM | bead-based flow cytometry, Alexa488-MEK5 binding to MEKK3; actives lie on both sides; 0 = blocked by unlabeled MEK5, 100 = vehicle;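 active means binding response more than 3 SD above or below the average of its plate-row segment, actives on both sides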;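 further: Alexa488 bead fluorescence after subtracting the streptavidin-only scavenger bead signal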
Target sequence (Q99759 whole entry, looked up): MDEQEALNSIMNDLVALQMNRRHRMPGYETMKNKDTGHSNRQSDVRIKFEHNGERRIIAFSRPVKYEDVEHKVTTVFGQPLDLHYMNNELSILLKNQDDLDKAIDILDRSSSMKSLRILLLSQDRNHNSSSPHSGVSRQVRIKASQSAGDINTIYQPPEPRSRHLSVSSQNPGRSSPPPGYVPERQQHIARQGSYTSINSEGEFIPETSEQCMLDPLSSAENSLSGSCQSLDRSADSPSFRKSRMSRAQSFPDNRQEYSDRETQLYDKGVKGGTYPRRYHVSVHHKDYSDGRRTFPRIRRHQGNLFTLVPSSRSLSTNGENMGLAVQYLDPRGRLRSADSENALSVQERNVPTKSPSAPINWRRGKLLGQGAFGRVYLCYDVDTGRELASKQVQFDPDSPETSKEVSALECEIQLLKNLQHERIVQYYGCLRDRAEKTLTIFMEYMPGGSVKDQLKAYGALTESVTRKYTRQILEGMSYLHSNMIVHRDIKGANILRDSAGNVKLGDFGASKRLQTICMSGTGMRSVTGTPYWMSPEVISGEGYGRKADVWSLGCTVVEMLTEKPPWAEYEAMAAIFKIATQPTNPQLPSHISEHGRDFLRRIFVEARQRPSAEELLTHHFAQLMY
Each line names hits and unclear results; the compound was inactive in the other large screens; [ ] = remark or other dose. An excerpt weighted towards active compounds, which were near 2.4% of everything screened.

CC(=O)/C(=N/Nc1cccc(Cl)c1)Sc1nnc(C(O)c2ccccc2)n1-c1ccccc1 (centres undefined)	Arbovirus inh 47
CC(C)OCCCN1C(=O)c2[nH]nc(-c3ccccc3O)c2C1c1cccc(Cl)c1 (centres undefined)	MEKK3 PB1 HTS 138 (no result: Pf gametocyte)
N=c1n(Cc2ccccc2)c2ccccc2n1CC(O)COc1ccccc1 (centres undefined)	none
Nc1ccc(O)c(-c2nc3ccccc3s2)c1	none (no result: Pf gametocyte)
Cc1ccc2nc(N3C(=O)C(O)=C(C(=O)c4cc5ccccc5o4)C3c3cccs3)sc2c1 (centres undefined)	Arbovirus inh 32.0 (no result: Pf gametocyte, MEKK2mut PB1 HTS, MEKK2wt PB1 HTS, MEKK3 PB1 HTS)
COc1ccc(-n2c(SCC(=O)Nc3cc(C)on3)nc3ccccc3c2=O)cc1Cl	MEKK2mut PB1 HTS 83.0 (no result: MEKK2wt PB1 HTS)
CCOc1ccc(CNc2ccc3c(c2)nc(C)n3C)cc1	Arbovirus inh 44
O=C(Nc1scc(-c2ccccc2)c1C(=O)O)c1ccco1	Arbovirus inh 42 (no result: Pf gametocyte)
CC1(C)C2CCC(C2)C1(C)NC(=O)CNCc1cccs1 (centres undefined)	Arbovirus inh 30 (no result: Pf gametocyte)
CCOC(=O)[C@H]1[C@H]2COc3cc(OC)ccc3[C@@H]2N2C(=O)c3ccc(C)cc3NC(=O)[C@@]12C	Pf gametocyte 39 (no result: MEKK2mut PB1 HTS, Arbovirus inh, MEKK2wt PB1 HTS, MEKK3 PB1 HTS)
O=C(NNC(=O)c1ccc2[nH]c(=O)c(=O)[nH]c2c1)c1cccc(Br)c1	none (no result: Pf gametocyte, Arbovirus inh)
O=C(N/N=C/c1ccccc1[N+](=O)[O-])c1cnccn1	none (no result: Arbovirus inh)
CCCCN(CC)S(=O)(=O)c1ccc(C(=O)N(CCCN(C)C)c2nc3cc(C)cc(C)c3s2)cc1	MEKK2wt PB1 HTS 162, MEKK3 PB1 HTS 145
COc1cc(S(=O)(=O)N2CCCN(C)CC2)ccc1NC(C)=O	none (no result: Pf gametocyte, Arbovirus inh)
COCCOC(=O)/C(=C/c1ccc(OC(=O)c2ccccc2)cc1)C(C)=O	MEKK2wt PB1 HTS 4.0 (no result: Pf gametocyte)
Cn1cc([N+](=O)[O-])c(C(=O)NCc2cc3cc(Cl)ccc3[nH]2)n1	Arbovirus inh 35 (no result: Pf gametocyte)
COc1ccc(CCNC/C=C/c2ccccc2)cc1	none (no result: Arbovirus inh)
Cc1nc2nc(SCC(=O)N3CCOCC3)nn2c(C)c1Cc1c(F)cccc1Cl	MEKK2wt PB1 HTS 2.0[inhibitor], MEKK3 PB1 HTS 2.0[inhibitor]
CCCCN(C)S(=O)(=O)c1ccc(C(=O)N(CCN(C)C)c2nc3ccc(C)cc3s2)cc1	none (no result: Pf gametocyte, MEKK2mut PB1 HTS, MEKK2wt PB1 HTS, MEKK3 PB1 HTS)
O=C(NC(=O)N1CCCCCC1)c1ccc(Cl)cc1	none (no result: Pf gametocyte, Arbovirus inh)
NC(Cc1c[nH]c2ccccc12)C(=O)Nc1ccccc1 (centres undefined)	none (no result: Pf gametocyte, Arbovirus inh)
COc1ccc(/C(C)=N\Nc2nc(-c3ccccc3)cc(=O)[nH]2)cc1	none
CCN(Cc1ccncc1)Cc1c(O)ccc2cc(Br)ccc12	Arbovirus inh 31
S=C1NC2(CCCCC2)Nc2ccccc21	none
O=C(/C=C/c1cccs1)Nc1nc(-c2ccccc2)cs1	none
CCc1nc(NCc2ccc3c(c2)OCO3)c2oc3ccccc3c2n1	none (no result: Pf gametocyte)
COc1ccccc1NS(=O)(=O)c1cccc(NC(=O)Nc2ccc(Cl)cc2)c1	MEKK2wt PB1 HTS 147
Cc1cc(NC(=O)C(C)Sc2nc(-c3ccccc3)cc(=O)[nH]2)no1 (centres undefined)	none (no result: Pf gametocyte, Arbovirus inh)
CCOC(=O)c1nnc(-c2ccccc2)nc1N1CC(C)OC(C)C1 (centres undefined)	none (no result: Pf gametocyte)
COc1ccc(C(OCC(O)CNCCc2ccccc2)c2ccc(OC)cc2)cc1 (centres undefined)	MEKK2wt PB1 HTS 151 (no result: Pf gametocyte, Arbovirus inh)
Clc1nc(N2CCOCC2)ncc1Br	MEKK2wt PB1 HTS -4.0 (no result: Arbovirus inh)
CSC1=C(C#N)C(c2sccc2C)CC(=O)N1 (centres undefined)	none
O=C(O)c1ccccc1NS(=O)(=O)c1ccc2ccccc2c1	none (no result: Pf gametocyte, Arbovirus inh)
COCc1c(C(=O)N/N=C/c2cccc3ccccc23)nnn1-c1nonc1N	none
Cc1cc(C)n2[nH]c(=O)c(N=Nc3cccc(Cl)c3)c2n1	none (no result: Pf gametocyte)
COc1ccc(CCN(C)CCCN2CC(c3ccccc3)CC2=O)cc1OC (centres undefined)	Pf gametocyte 42.1
Cc1nn2c(NCCCN(C)C)c3c(nc2c1-c1ccccc1)CCCC3	none (no result: Arbovirus inh)

Bioassay records: PubChem BioAssay, several laboratories
